Measured values reported in PubChem BioAssay (NCATS).
Inconclusive results are not listed. The source made the active and inactive calls. Calls follow the shape of the dose curve; as a rule, active = well fitted curve in the direction sought with a large enough effect; inconclusive = small, poorly fitted or top-dose-only effect, or another doubt; inactive = no such curve, though single readings can be large; an effect the other way counts as inactive or inconclusive.

Legend:
[1] = qHTS of pediatric cancer cell lines to identify multiple opportunities for drug repurposing: Primary screen for Rh18 cells (AID 1347102); also: nearly all actives have a fitted effect of over 65% in size; as to activity change, negative = cytotoxic: % is scaled to controls: 0 for no effect and ±100 for the full control effect
How it was run: (§1)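 Cells (500-1,000/well) rested 5 h, then received compounds for 48 h; metabolically active cells were measured by CellTiter-Glo luminescence. Final concentrations spanned up to 46 µM (MIPE, 11-point) or 0.59 nM-46 µM (NPC, 8-point) in primary screens, 11-point in follow-ups.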

[2] = qHTS of pediatric cancer cell lines to identify multiple opportunities for drug repurposing: Primary screen for OHS-50 cells (AID 1347103); also: nearly all actives have a fitted effect of over 40% in size;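 as to activity change, negative = cytotoxic: plate controls were DMSO neutral control for no effect and bortezomib positive control for full effect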
How it was run: as §1

[3] = qHTS of pediatric cancer cell lines to identify multiple opportunities for drug repurposing: Primary screen for RD cells (AID 1347104); also: nearly all actives have a fitted effect of over 55% in size;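 as to activity change, negative = cytotoxic: plate controls were DMSO for no effect and bortezomib for full effect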
How it was run: (§2)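 Plated cells (500-1,000 per well, growth media) were allowed to settle for 5 hours, treated with compound dilutions for 48 hours, then lysed with CellTiter-Glo for 15 min at room temperature before luminescence reading.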

[4] = qHTS of pediatric cancer cell lines to identify multiple opportunities for drug repurposing: Primary screen for control Hh wild type fibroblast cells (AID 1347106); also: nearly all actives have a fitted effect of over 55% in size;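 as to activity change, negative = cytotoxic: % is scaled to controls: 0 for no effect and ±100 for the full control effect; a drop in luminescence marks cytotoxicity and a rise apparent proliferation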
How it was run: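 Viability after 48 h compound treatment at 37C, 500-1,000 cells/well, read as ATP luminescence with CellTiter-Glo. Primary screens used 11-point (MIPE, 0.78 nM-46 µM) or 8-point (NPC, 0.59 nM-46 µM) final concentrations; follow-up screens used 11-point dilutions.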

[5] = qHTS of pediatric cancer cell lines to identify multiple opportunities for drug repurposing: Primary screen for Rh30 cells (AID 1347107); also: nearly all actives have a fitted effect of over 75% in size; as to activity change, negative = cytotoxic: % is scaled to controls: 0 for no effect and ±100 for the full control effect
How it was run: as §1

[6] = qHTS of pediatric cancer cell lines to identify multiple opportunities for drug repurposing: Primary screen for MG 63 (6-TG R) cells (AID 1347105); also: nearly all actives have a fitted effect of over 50% in size; as to activity change, negative = cytotoxic: % is scaled to controls: 0 for no effect and ±100 for the full control effect
How it was run: as §2

[7] = qHTS of pediatric cancer cell lines to identify multiple opportunities for drug repurposing: Primary screen for Rh41 cells (AID 1347108); also: nearly all actives have a fitted effect of over 70% in size;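 as to activity change, negative = cytotoxic: luminescence drop marks cytotoxic hits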
How it was run: as §2

[8] = qHTS of pediatric cancer cell lines to identify multiple opportunities for drug repurposing: Confirmatory screen for NB1643 cells (AID 1347109); also: nearly all actives have a fitted effect of over 45% in size
How it was run: as §1

[9] = qHTS of pediatric cancer cell lines to identify multiple opportunities for drug repurposing: Confirmatory screen for A673 cells (AID 1347110);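 also: cells exposed to compound for 48 h before the viability read; nearly all actives have a fitted effect of over 65% in size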
How it was run: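 A673 cells at 500-1,000 cells/well were dosed 5 h after plating, in dilution series up to 46 uM final; primary runs used 8 or 11 points and confirmatory runs used 11 points. Viability was read by CellTiter-Glo luminescence after 48 h, against DMSO and 2.3 uM bortezomib controls.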

[10] = qHTS of pediatric cancer cell lines to identify multiple opportunities for drug repurposing: Confirmatory screen for SK-N-MC cells (AID 1347111);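 also: cells exposed to compound for 48 h before the readout; nearly all actives have a fitted effect of over 70% in size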
How it was run: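 Seed 500-1,000 cells/well; rest 5 h at 37 degrees C. Pin-transfer compounds, 11-point titration. Incubate 48 h. Add CellTiter-Glo, 15 min RT, read luminescence.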

[11] = qHTS of pediatric cancer cell lines to identify multiple opportunities for drug repurposing: Confirmatory screen for LAN-5 cells (AID 1347113); also: nearly all actives have a fitted effect of over 65% in size
How it was run: as §1

[12] = qHTS of pediatric cancer cell lines to identify multiple opportunities for drug repurposing: Confirmatory screen for DAOY cells (AID 1347114); also: nearly all actives have a fitted effect of over 65% in size; as to activity change, negative = cytotoxic: % is scaled to controls: 0 for no effect and ±100 for the full control effect
How it was run: (§3)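 Viability measured as metabolically active cells via CellTiter-Glo luminescence following 48 hours of compound exposure, 11-point dilutions in confirmatory testing. 500-1,000 cells/well plated 5 hours before dosing; controls were DMSO and 2.3 µM bortezomib.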

[13] = qHTS of pediatric cancer cell lines to identify multiple opportunities for drug repurposing: Confirmatory screen for NB-EBc1 cells (AID 1347115);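 also: cells exposed to compound for 48 h before the viability read; nearly all actives have a fitted effect of over 45% in size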
How it was run: as §1

[14] = qHTS of pediatric cancer cell lines to identify multiple opportunities for drug repurposing: Confirmatory screen for BT-37 cells (AID 1347117); details: BT-37 pediatric cancer cells, viability; activity change, negative = cytotoxic: at 45.9 µM (top of the series); also: nearly all actives have a fitted effect of over 55% in size
How it was run: as §1

[15] = qHTS of pediatric cancer cell lines to identify multiple opportunities for drug repurposing: Confirmatory screen for TC32 cells (AID 1347118)
How it was run: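 Luminescent ATP read-out (CellTiter-Glo) of metabolically active TC32 cells after 48 h exposure. Concentration-response curves came from 11-point (MIPE, 0.78 nM–46 µM) or 8-point (NPC, 0.59 nM–46 µM) primary titrations; follow-up used 11 points.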

[16] = qHTS of pediatric cancer cell lines to identify multiple opportunities for drug repurposing: Confirmatory screen for MG 63 (6-TG R) cells (AID 1347119); also: nearly all actives have a fitted effect of over 55% in size
How it was run: as §1

[17] = qHTS of pediatric cancer cell lines to identify multiple opportunities for drug repurposing: Confirmatory screen for control Hh wild type fibroblast cells (AID 1347121); also: nearly all actives have a fitted effect of over 70% in size
How it was run: as §1

[18] = qHTS of pediatric cancer cell lines to identify multiple opportunities for drug repurposing: Confirmatory screen for SJ-GBM2 cells (AID 1347116); also: nearly all actives have a fitted effect of over 60% in size
How it was run: as §3
Potency is read from the fitted curve at half-maximal effect.

COc1cc(C)c(C=CC(C)=CC=CC(C)=CC(=O)O)c(C)c1C
active: Potency [2] 1720 nM
inactive: Potency [1] | Potency [3] | Potency [4] | Potency [5]

CN(C)c1ccc(C(=O)NCCCCCCC(=O)NO)cc1
active: Potency [1] 93.5 nM | Potency [3] 2090 nM | Potency [6] 2350 nM | Potency [5] 2350 nM | Potency [7] 935 nM | Potency [8] 1170 nM | Potency [9] 1850 nM | Potency [10] 1040 nM | Potency [11] 1850 nM | Potency [12] 3290 nM | Potency [13] 2330 nM | Potency [14] 1650 nM | Potency [15] 1650 nM | Potency [16] 1470 nM

COC(=O)[C@@H]1CC2=CC(=O)CC[C@]2(C)[C@@]23O[C@@H]2C[C@@]2(C)[C@H](CC[C@@]24CCC(=O)O4)[C@@H]13
inactive: Potency [1] | Potency [2] | Potency [3] | Potency [6] | Potency [5] | Potency [7]

O=C(C[C@@H]1CC=CCCC(=O)O[C@H](c2ccccc2)CNC1=O)NCc1ccc(Cl)cc1
inactive: Potency [1] | Potency [2] | Potency [6] | Potency [4] | Potency [5] | Potency [7]

FC(F)(F)c1ccc(Nc2nc3ccc(Oc4ccnc(-c5ncc(C(F)(F)F)[nH]5)c4)cc3[nH]2)cc1
active: Potency [2] 24300 nM | Potency [3] 18700 nM
inactive: Potency [1] | Potency [4]

O=C(Nc1cc2cc[nH]c2cn1)c1ccccc1
active: Potency [1] 11800 nM | Potency [2] 10900 nM | Potency [3] 14800 nM | Potency [6] 14800 nM | Potency [7] 18700 nM | Potency [8] 10400 nM | Potency [9] 1650 nM | Potency [10] 2610 nM | Potency [11] 14700 nM | Potency [13] 16500 nM | Potency [14] 9270 nM | Potency [15] 1850 nM | Potency [17] 14700 nM

CC(C)(C)[C@H](NC(=O)c1ccc(N)c(Cl)c1)C(=O)N1CCC[C@@H]1C(=O)N[C@H](C#N)CC(=O)O
inactive: activity change, negative = cytotoxic [1] 0.535% [at 4.84 µM] | activity change, negative = cytotoxic [2] -19.6% [at 6.18 µM] | activity change, negative = cytotoxic [6] -25.9% [at 4.84 µM] | activity change, negative = cytotoxic [4] -7.94% [at 4.84 µM] | activity change, negative = cytotoxic [5] 14.6% [at 4.84 µM]

c1ccc2c(Oc3nc(Nc4ccc(N5CCOCC5)cc4)c4ncn(C5CCCCC5)c4n3)cccc2c1
inactive: Potency [1] | Potency [3] | Potency [6] | Potency [4] | Potency [5] | Potency [7]

COc1ccc(C=Cc2cc(OC)c(OC)c(OC)c2)cc1NC(=O)[C@H](N)CO
active: Potency [2] 13.7 nM | Potency [3] 6.6 nM | Potency [9] 104 nM | Potency [10] 117 nM | Potency [11] 414 nM | Potency [13] 52.2 nM | Potency [18] 827 nM | Potency [14] 73.7 nM | Potency [15] 46.5 nM | Potency [16] 46.5 nM
inactive: Potency [1] | Potency [5] | Potency [17]

CNC(=O)Nc1ccc(-c2nc(N3CC4CCC(C3)O4)c3cnn(C4CCC5(CC4)OCCO5)c3n2)cc1
active: Potency [1] 93.5 nM | Potency [2] 21.7 nM | Potency [3] 52.6 nM | Potency [6] 11.8 nM | Potency [7] 41.8 nM | Potency [9] 1040 nM | Potency [10] 585 nM | Potency [11] 585 nM | Potency [18] 1040 nM | Potency [14] 104 nM | Potency [15] 369 nM | Potency [16] 32.9 nM

CCc1c(O)cc(O)c(C(=O)c2ccc(OCCN3CCOCC3)c(OC)c2)c1CC(=O)N(CCOC)CCOC
active: Potency [1] 1320 nM | Potency [3] 526 nM

CCCNC(=O)[C@H]1O[C@H]1C(=O)N[C@H](C(=O)N1CCC[C@@H]1C(=O)OC)C(C)CC (some centres undefined)
active: Potency [1] 14800 nM | Potency [2] 17200 nM | Potency [3] 10500 nM | Potency [5] 18700 nM | Potency [7] 7430 nM

Nc1nc(=O)n([C@H]2C[C@H](O)[C@@H](CO)O2)cc1F
inactive: Potency [1] | Potency [3] | Potency [6] | Potency [4] | Potency [5]

Cc1nc(NC(=O)N2CCC[C@@H]2C(N)=O)sc1-c1ccnc(C(C)(C)C(F)(F)F)c1
active: Potency [1] 3720 nM | Potency [3] 372 nM | Potency [6] 1180 nM | Potency [7] 4180 nM | Potency [9] 16500 nM | Potency [10] 5220 nM | Potency [11] 2930 nM | Potency [13] 16500 nM | Potency [15] 5220 nM | Potency [16] 6570 nM
inactive: Potency [12] | Potency [17]

CCN(CC)CCNC(=O)c1c(C)[nH]c(C=C2C(=O)Nc3ccc(F)cc32)c1C
active: Potency [1] 17100 nM | Potency [3] 9590 nM | Potency [6] 13600 nM | Potency [4] 17100 nM | Potency [7] 13600 nM | Potency [8] 10700 nM | Potency [9] 10700 nM | Potency [11] 10700 nM | Potency [12] 17000 nM | Potency [16] 13500 nM
inactive: Potency [13]
